Compound activity as filed in PubChem.
Compounds with a hit are over-represented: about 9.3% of the library has one in this group of screens.
Htt clearance: mutant huntingtin protein clearance | actives 0.42% (n = 47,000) | HeLa Exon1htt(103Q)mCFP, aggregate imaging; zero = plate's median compound well | inhibition, % at 1.5 µM;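 active means inhibition of aggregate fluorescence above about 70%, also judged a hit by eye on the cell image, limit read from the data, passing the limit was not always enough; inconclusive means no rule stated for this call; inactive means not judged a hit on image review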;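 further: cells exposed to compound for three days before fixation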
Fluor 339 460: intrinsic fluorescence of library compounds, ex339/em460 – biochemical, MLSMR library, data from DPM-DC assay, artefact control, profiling panel. actives 5.5% (n = 65,000). fluorescence fold increase at 10 µM. AID 709. compound autofluorescence, ex339/em460 nm, NADH buffer; stronger effect = higher value; 1 = no-compound wells, NADH background;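 active means at 10 µM, mean starting fluorescence two-fold or more over control wells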;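 further: signal is the first read of a kinetic run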
M1 antag: blocks the rat M1 muscarinic receptor response to acetylcholine; P08482; CHO-M1 cells, Fluo-4 calcium, ACh EC80 antagonist mode; stronger effect = lower value; B-score at 10 µM; actives 3.4% (n = 64,000); AID 628;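 active means calcium fluorescence response, raw or row-and-column corrected B-score, differing from the plate sample mean either way at a set confidence level, mostly lower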
NADH enzymes: inhibition of NAD/NADH coupling enzymes, library profiling | coupled PK/LDH NADH assays, four targets | IC50, µM (series often up to 10 µM), without a hit: top-dose inhibition | actives 0.02% (n = 65,000) | AID 774;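 active means single-dose screening hits from any of four coupled enzyme assays that gave an IC50 when retested across doses; inconclusive means no clear call, values can overlap the other calls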;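 further: the DPM-DC format reads NADH fluorescence rather than 340 nm absorbance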
M1 agonist: agonists of M1 muscarinic receptor. CHO-M1 cells, Fluo-4 calcium fluorescence, agonist mode; stronger effect = higher value. B-score at 10 µM. actives 3% (n = 64,000). AID 626;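 active means fluorescence rise, raw or as B-score row- and column-corrected plate score, outside the 99.7% band of its plate's samples, either direction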
Abs 340nm: compounds absorbing at 340 nm. compound absorbance at 340 nm, fold over control. fold change at 10 µM. 65,000 tested, under 10 active;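 active means at 10 µM dose, initial 340 nm absorbance at least 2 fold that of control wells; inactive means change under 2 fold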;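 further: initial absorbance extrapolated from kinetic A340 decline of NADH oxidation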
M1 ag confirm: rat M1 muscarinic agonism, confirmation; shares compounds with M1 agonist; CHO-M1 cells, Fluo-4 calcium fluorescence, agonist mode; actives lie on both sides; fluorescence change (max-min) at 10 µM; actives 19% (n = 1,700); AID 1488;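 active means fluorescence change differs from the solvent-only DMSO control mean at a set confidence level in both duplicate runs; inconclusive means differs from solvent-only control mean in just one of two runs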;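 further: an EC20 dose of acetylcholine follows compound addition during the same imaging run; raw fluorescence intensity difference in instrument units with no normalization to controls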
M4 agonist ctr: activates rat M4 receptor in counter-screen for M1 agonists | CHO M4/Gqi5 cells, Fluo-4 calcium fluorescence, agonist mode; actives lie on both sides | shares compounds with M1 agonist | actives 9% (n = 1,700) | fluorescence change (max-min) at 10 µM | AID 1741;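 active means fluorescence change differing from the plate's solvent-only control wells at 99.7% confidence in both duplicates, whether higher or lower; inconclusive means differs from solvent controls in only one of two duplicates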
Target sequence (P08485 whole entry, looked up): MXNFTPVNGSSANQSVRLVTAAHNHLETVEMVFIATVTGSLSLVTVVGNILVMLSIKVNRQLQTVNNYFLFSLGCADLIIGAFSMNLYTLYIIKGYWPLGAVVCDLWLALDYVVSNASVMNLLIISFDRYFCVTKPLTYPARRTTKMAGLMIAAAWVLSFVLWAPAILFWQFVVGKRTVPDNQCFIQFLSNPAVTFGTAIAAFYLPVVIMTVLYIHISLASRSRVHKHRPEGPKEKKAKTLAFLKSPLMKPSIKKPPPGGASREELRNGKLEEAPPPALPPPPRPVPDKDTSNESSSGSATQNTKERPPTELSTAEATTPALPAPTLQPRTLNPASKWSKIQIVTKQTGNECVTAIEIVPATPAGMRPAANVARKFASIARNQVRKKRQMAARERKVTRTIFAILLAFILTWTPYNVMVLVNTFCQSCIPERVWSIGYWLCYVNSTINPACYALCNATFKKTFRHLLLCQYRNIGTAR
* hit, by the source's call.

For Clc1ccc(-n2ncc3c(NCC4CCCO4)ncnc32)cc1 (configuration not stated) the results were Fluor 339 460 1.1, M1 antag -0.31, NADH enzymes 0%, M1 agonist 3.4*, Abs 340nm 1.1, M1 ag confirm inconclusive and M4 agonist ctr -53.
N#CC(C(=O)NCc1ccccc1)c1nc2ccccc2nc1N1CCCC1 (configuration not stated) was read as Fluor 339 460 1.5, M1 antag -17*, NADH enzymes 7%, M1 agonist 177*, Abs 340nm 1.1, M1 ag confirm 1394* and M4 agonist ctr 794*.
For CCOc1ccc(CCNC(=O)c2oc3c(c2C)-c2[nH]ncc2CC3)cc1OCC the results were Fluor 339 460 1.1, M1 antag -0.016, NADH enzymes 3%, M1 agonist 3.2*, Abs 340nm 1, M1 ag confirm -23* and M4 agonist ctr -74*.
Cc1c(-c2cccs2)[n+](=O)c2c(n1[O-])CCCC2 was read as Fluor 339 460 1.1, M1 antag 0.021, NADH enzymes 6%, M1 agonist -0.021 and Abs 340nm 1.
`CCOC(=O)c1ccc(Nc2nc(-c3cccnc3)nc3ccccc23)cc1` gave Htt clearance 19.
Screening CCOC(=O)c1cc2c(=O)n3cccc(C)c3nc2n(Cc2ccccc2Cl)c1=N returned Fluor 339 460 1.9, M1 antag 0.26, NADH enzymes 7%, M1 agonist 0.18 and Abs 340nm 1.
`COCCn1nnnc1C(c1ccc(O)c(OC)c1)N1CCc2ccccc2C1` (configuration not stated) gave Fluor 339 460 1.1, M1 antag 0.0035, NADH enzymes 4%, M1 agonist 4*, Abs 340nm 1.1, M1 ag confirm -10 and M4 agonist ctr -28.
Screening CC1(C)CC(=O)c2cc(OCC(=O)NCCCN3CCN(c4ccc(F)cc4)CC3)ccc2O1 returned Fluor 339 460 3.6*, M1 antag -0.87, NADH enzymes 5%, M1 agonist 13*, Abs 340nm 1, M1 ag confirm 11 and M4 agonist ctr -55.
COCCN1C(=O)C(CC(=O)Nc2ccc(C(C)=O)cc2)SC1=Nc1ccccc1 (configuration not stated) was read as Htt clearance 17, Fluor 339 460 1.1, M1 antag 0.045, NADH enzymes 7%, M1 agonist 3.9*, Abs 340nm 1, M1 ag confirm inconclusive and M4 agonist ctr -53.
CCOc1cc(C(=O)Nc2ccccc2N2CCN(S(C)(=O)=O)CC2)cc(OCC)c1OCC was read as Htt clearance 23, Fluor 339 460 1, M1 antag -0.43, NADH enzymes 5%, M1 agonist 1.8*, Abs 340nm 1, M1 ag confirm -20 and M4 agonist ctr -34.
For CCCS(=O)(=O)N1CCCC(C(=O)NCCCN(C)c2ccccc2)C1 (configuration not stated) the results were Htt clearance -27, Fluor 339 460 1, M1 antag -1.6, NADH enzymes 6%, M1 agonist 0.031 and Abs 340nm 0.98.
Screening Cc1csc(NC(=O)C2CCCN(S(=O)(=O)c3ccc(Br)s3)C2)n1 (configuration not stated) returned Fluor 339 460 1.1, M1 antag -0.77, NADH enzymes 6%, M1 agonist -0.089 and Abs 340nm 1.
For O=c1oc2c3c4c(cc2c(C(F)(F)F)c1CCN1CCOCC1)CCCN4CCC3 the results were Fluor 339 460 1.1, M1 antag -2.9*, NADH enzymes 4%, M1 agonist 277*, Abs 340nm 1, M1 ag confirm 1525* and M4 agonist ctr 1404*.
Screening c1coc(-c2nnc(SCc3nc4ccccc4[nH]3)o2)c1 returned Fluor 339 460 1.1, M1 antag 0.14, NADH enzymes 3%, M1 agonist -0.058 and Abs 340nm 1.
